Experimental findings from PubChem BioAssay (NCI) are described below.

The structures appear in SMILES notation. The panel holds about 79,000 compounds, 15% with a hit somewhere; the sample as a whole holds those more often. Unmarked numbers belong to inactive results. Activity calls are given as the source filed them. Cut-off read from the data, not from the text of the source: active = growth inhibition above about 70%; inactive = the rest. Where a SMILES comes first, the peptide text is derived from it. [ ]: non-standard residue; d: D form. ξ: configuration not given here. ξA = CC(N)C(=O)O

One assay in a line: NCI Yeast Anticancer Drug Screen. Data for the bub3 strain (AID 167). The settings on record: S. cerevisiae bub3 mutant strain, at 50.0 µM, hits give high values. The procedure, abridged: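 Mutant yeast screening strain plus compound; vehicle-treated cultures serve as the 0% inhibition reference.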
On to `NC(=O)N=P(c1ccccc1)(c1ccccc1)c1ccccc1`, for which the growth inhibition is 3%.

In the case of `CC(=O)c1ccc(CCCCc2ccc([N+](=O)[O-])cc2)cc1`, the growth inhibition is 18.2%.

Consider `O=S1(=O)C2CCC(C2)C1Cl` (stereo not given), for which the growth inhibition is -1.05%.

As to `O=C(CNCc1ccccc1)NC(Cc1ccccc1)c1ccccc1` (stereo not given), the growth inhibition is 13.4%.

Consider `COc1cc(C2C3=C(CCC3=O)Oc3cc4c(cc32)OCO4)cc(OC)c1OC` (stereo not given), for which the growth inhibition is -4.55%.

With `Cc1cc(C)n(-c2nc(-n3nc(C)cc3C)nc(-n3nc(C)cc3C)n2)n1`, the growth inhibition was -21.1%.

Take `CC(=O)Oc1cc(C)ccc1C`: the growth inhibition is -21.8%.

With `C=CCNC(=S)Nc1ccccc1`, the growth inhibition is -18.9%.

On to `O=C1OCc2nc3c(c(-c4ccccc4C(F)(F)F)c21)C(=O)OC3`, for which the growth inhibition is -35.4%.

`COc1ccc(C(CC(=O)c2ccccc2)SCCN2CCOCC2)cc1` (stereo not given): the growth inhibition is 53.5%.

Turning to `C=CCN(N=O)C(=O)NCCCCC(NC(C)=O)C(=O)NCc1ccccc1` (stereo not given), the growth inhibition was 5.1%.

As to `Cc1ccc(S(=O)(=O)SCC(=O)c2ccc(Br)cc2)cc1`, the growth inhibition was 4.35%.

With `CCOC(=O)CC(=O)Cc1oc2c(C(C)=O)c(O)c(C)c(O)c2c1C`, the growth inhibition was 2.85%.

As for `N#CC(=O)Nc1cccc(Cl)c1`, the growth inhibition was -3.05%.

Regarding `CC(C)CN1CC(=O)N2Cc3ccccc3CN2C(=O)C1`, the growth inhibition was -1.3%.

With `CC[N+](C)(CC)CCOc1nc2c(c(=O)n(C)c(=O)n2C)n1C`, the growth inhibition was -22.5%.

As for `Cc1ccccc1C(=O)Oc1ccccc1Cl`, the growth inhibition is 13.2%.

Consider `COc1ccc(C2NC(C(=O)O)Cc3c2[nH]c2ccccc32)cc1OC` (stereo not given), for which the growth inhibition was -4.3%.

In the case of `O=C(Cc1ccccc1)c1ccccc1C(=O)NCc1ccccc1`, the growth inhibition is 14.9%.

`CCCS(=O)(=O)CCCCCCCCCCC(=O)O`: the growth inhibition was -7.15%.

Take `O=C(O)c1ccc(O)cn1`: the growth inhibition was 3.3%.

Consider `CCOC(=O)COc1c(C)cccc1Cl`, for which the growth inhibition was -23.6%.

As for `CC1c2c(ccc3ccccc23)CCC1CC1CCCc2ccc3ccccc3c21` (stereo not given), the growth inhibition is -1%.

In the case of `COc1ccc(C2C(Cl)C(=O)N2NC(=O)Cc2ccccc2)cc1` (stereo not given), the growth inhibition was -10.9%.

Consider `COC(=O)/C(C)=C/C=C/C(C)C(O)C(C)C1OC(CC(OC)OC)C(C)C(O)C1C` (stereo not given), for which the growth inhibition was 2.9%.

In the case of `OC(c1cc2ccccc2c2ccccc12)C1CCCCN1` (stereo not given), the growth inhibition is 20%.

Take `CN=C1NC(C)(C)C2CCC(C)(CC2)S1`: the growth inhibition was 2.85%.

Turning to `Oc1cc2nc3ccccc3nc2c2ccc(Br)cc12`, the growth inhibition was -17.7%.

As for `CC1CC=CCC1C(=O)OC/C=C/COC(=O)C1CC=CCC1C` (stereo not given), the growth inhibition is 14.9%.

As for `CCN(C(=S)Nc1cccc(C(F)(F)F)c1)c1ccccc1`, the growth inhibition is 41%.

As to `c1ccc2c(c1)CCCN2c1ncnc2ccccc12`, the growth inhibition is 15.6%.

As for `CCCCCOc1nc2c(c(=O)n(C)c(=O)n2C)n1C`, the growth inhibition was 3.45%.

Take `CC(=O)/C=C(\O)c1c(C)[nH]c2ccccc12`: the growth inhibition is -11.9%.

`CC(=O)[CH-]C(=O)c1ccccc1.CC(=O)[CH-]C(=O)c1ccccc1.CCCCCCCCCCCCCCCCCC(=O)[O-].CCCCCCCCCCCCCCCCCC(=O)[O-].[Ti+4]`: the growth inhibition was 2%.

For the compound `Nc1ccc(S(=O)(=O)O)c(N)c1`, the growth inhibition was 13.1%.

Consider `Cc1cc(NS(=O)(=O)c2ccc(N=[N+]([O-])c3ccc(S(=O)(=O)Nc4cc(C)on4)cc3)cc2)no1`, for which the growth inhibition is -13.2%.

As to `COc1ccc(N2C(=O)C3CC(c4ccc(Br)cc4)c4c([nH]c5ccccc45)C3C2=O)cc1` (stereo not given), the growth inhibition was 2.9%.

With `O=c1ncccn1C1OC(CO)C(O)C1F` (stereo not given), the growth inhibition was 3.75%.

Consider `CCCCCCP(=O)(CCCCCC)C1CCCCC1`, for which the growth inhibition is 99% (active).

As for `CC(NC(=O)CNC(=O)CNC(=O)CNC(=O)CN)C(=O)O` (stereo not given) (H-GGGG[ξA]-OH), the growth inhibition is -14.5%.

Another assay in a line: NCI Yeast Anticancer Drug Screen. Data for the mlh1 rad18 strain (AID 175). The settings on record: S. cerevisiae mlh1 rad18 strain growth inhibition; at 50.0 µM; hits give high values. The procedure, abridged: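 A repair-deficient yeast strain is exposed to test compound, and growth is scored relative to vehicle-treated controls.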
As for `NC(=O)N=P(c1ccccc1)(c1ccccc1)c1ccccc1`, the growth inhibition is -12.9%.

With `CC(=O)c1ccc(CCCCc2ccc([N+](=O)[O-])cc2)cc1`, the growth inhibition is -32%.

For the compound `O=S1(=O)C2CCC(C2)C1Cl` (stereo not given), the growth inhibition was 4.2%.

As for `O=C(CNCc1ccccc1)NC(Cc1ccccc1)c1ccccc1` (stereo not given), the growth inhibition is 20.9%.

As to `COc1cc(C2C3=C(CCC3=O)Oc3cc4c(cc32)OCO4)cc(OC)c1OC` (stereo not given), the growth inhibition is 1.8%.

For `Cc1cc(C)n(-c2nc(-n3nc(C)cc3C)nc(-n3nc(C)cc3C)n2)n1`, the growth inhibition was -41.5%.

In the case of `CC(=O)Oc1cc(C)ccc1C`, the growth inhibition was -0.35%.

In the case of `C=CCNC(=S)Nc1ccccc1`, the growth inhibition is -11.9%.

Take `O=C1OCc2nc3c(c(-c4ccccc4C(F)(F)F)c21)C(=O)OC3`: the growth inhibition was -39%.

For `COc1ccc(C(CC(=O)c2ccccc2)SCCN2CCOCC2)cc1` (stereo not given), the growth inhibition was 3.6%.

Take `C=CCN(N=O)C(=O)NCCCCC(NC(C)=O)C(=O)NCc1ccccc1` (stereo not given): the growth inhibition was -14%.

For `Cc1ccc(S(=O)(=O)SCC(=O)c2ccc(Br)cc2)cc1`, the growth inhibition is 9.85%.

As to `CCOC(=O)CC(=O)Cc1oc2c(C(C)=O)c(O)c(C)c(O)c2c1C`, the growth inhibition is 14.8%.

Turning to `N#CC(=O)Nc1cccc(Cl)c1`, the growth inhibition is -0.15%.

In the case of `CC(C)CN1CC(=O)N2Cc3ccccc3CN2C(=O)C1`, the growth inhibition was -2.5%.

`CC[N+](C)(CC)CCOc1nc2c(c(=O)n(C)c(=O)n2C)n1C`: the growth inhibition was -2.65%.

On to `Cc1ccccc1C(=O)Oc1ccccc1Cl`, for which the growth inhibition is 11.3%.

For `COc1ccc(C2NC(C(=O)O)Cc3c2[nH]c2ccccc32)cc1OC` (stereo not given), the growth inhibition was -22%.

As to `O=C(Cc1ccccc1)c1ccccc1C(=O)NCc1ccccc1`, the growth inhibition was -7.1%.

For `CCCS(=O)(=O)CCCCCCCCCCC(=O)O`, the growth inhibition was -6.2%.

As for `O=C(O)c1ccc(O)cn1`, the growth inhibition was 2.55%.

As to `CCOC(=O)COc1c(C)cccc1Cl`, the growth inhibition was -24.6%.

Regarding `CC1c2c(ccc3ccccc23)CCC1CC1CCCc2ccc3ccccc3c21` (stereo not given), the growth inhibition was 17.7%.

For the compound `COc1ccc(C2C(Cl)C(=O)N2NC(=O)Cc2ccccc2)cc1` (stereo not given), the growth inhibition was 12.6%.

For `COC(=O)/C(C)=C/C=C/C(C)C(O)C(C)C1OC(CC(OC)OC)C(C)C(O)C1C` (stereo not given), the growth inhibition is 19.9%.

Regarding `OC(c1cc2ccccc2c2ccccc12)C1CCCCN1` (stereo not given), the growth inhibition was 36.2%.

As to `CN=C1NC(C)(C)C2CCC(C)(CC2)S1`, the growth inhibition was 14.7%.

Turning to `Oc1cc2nc3ccccc3nc2c2ccc(Br)cc12`, the growth inhibition is -14.1%.

As for `CC1CC=CCC1C(=O)OC/C=C/COC(=O)C1CC=CCC1C` (stereo not given), the growth inhibition is -4.65%.

`CCN(C(=S)Nc1cccc(C(F)(F)F)c1)c1ccccc1`: the growth inhibition is 22.6%.

For `c1ccc2c(c1)CCCN2c1ncnc2ccccc12`, the growth inhibition is -7.4%.

With `CCCCCOc1nc2c(c(=O)n(C)c(=O)n2C)n1C`, the growth inhibition is 0.85%.

As to `CC(=O)/C=C(\O)c1c(C)[nH]c2ccccc12`, the growth inhibition was -5.95%.

For the compound `CC(=O)[CH-]C(=O)c1ccccc1.CC(=O)[CH-]C(=O)c1ccccc1.CCCCCCCCCCCCCCCCCC(=O)[O-].CCCCCCCCCCCCCCCCCC(=O)[O-].[Ti+4]`, the growth inhibition was -0.45%.

On to `Nc1ccc(S(=O)(=O)O)c(N)c1`, for which the growth inhibition is 3.95%.

`Cc1cc(NS(=O)(=O)c2ccc(N=[N+]([O-])c3ccc(S(=O)(=O)Nc4cc(C)on4)cc3)cc2)no1`: the growth inhibition was -19.6%.

As to `COc1ccc(N2C(=O)C3CC(c4ccc(Br)cc4)c4c([nH]c5ccccc45)C3C2=O)cc1` (stereo not given), the growth inhibition is -4.95%.

On to `O=c1ncccn1C1OC(CO)C(O)C1F` (stereo not given), for which the growth inhibition was -1.7%.

Consider `CCCCCCP(=O)(CCCCCC)C1CCCCC1`, for which the growth inhibition is 99% (active).

For the compound `CC(NC(=O)CNC(=O)CNC(=O)CNC(=O)CN)C(=O)O` (stereo not given) (H-GGGG[ξA]-OH), the growth inhibition is -31.6%.
